Screening results deposited in PubChem by Broad Institute.
DUX4 inh – blocks DUX4-driven transcriptional activation | 0.8% of 37,000 active | 293T-iDUX4 ZSCAN4-Gaussia luciferase reporter, 24 h; hits give low values | activity change, negative = inhibition, % (concentration not given with the values);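 active means mean inhibition of at least 10% in the main channel, exceeding the control channel by a set limit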
Large screens that a line does not name were inactive. The sample as a whole holds a higher share of hits than the screen did.

O=C(Cc1ccccc1)N1CCCCN2[C@H](CO)[C@@H](c3ccc(C#CC4(O)CCCC4)cc3)[C@H]2C1	none
COC(=O)[C@@H]1[C@@H](CO)[C@@H]2Cn3c(ccc(-c4cncnc4)c3=O)[C@H]1N2S(=O)(=O)c1ccccc1C	DUX4 inh -17
COC(=O)[C@@H]1[C@@H](CO)[C@@H]2Cn3c(ccc(-c4cccnc4)c3=O)[C@H]1N2S(=O)(=O)c1ccccc1C	none
O=C(Cc1ccncc1)N1CCCCN2[C@H](CO)[C@@H](c3ccc(C#Cc4ccccc4F)cc3)[C@H]2C1	DUX4 inh -28
C/C=C/c1ccc(C2[C@@H]3CN(C(=O)C4CCCC4)C[C@H]2N3)cc1 (stereo not given in full)	none
c1cncc(-c2ccc(C3[C@H]4CNC[C@@H]3N4CC3CC3)cc2)c1 (stereo not given in full)	none
C/C=C/c1ccc(C2[C@@H]3CN(Cc4ccccn4)C[C@H]2N3)cc1 (stereo not given in full)	none
COC(=O)[C@H]1N[C@H]2c3ccc(C4=CCCC4)c(=O)n3C[C@H]2[C@@H]1CO	none
O=C(Cc1ccncc1)N1CCCCN2[C@@H](CO)[C@@H](c3ccc(-c4ccncc4)cc3)[C@@H]2C1	none
COC(=O)[C@H]1[C@H](CO)[C@H]2Cn3c(ccc(-c4cccnc4)c3=O)[C@@H]1N2S(=O)(=O)c1ccccc1C	none
